Laboratory results reported in PubChem BioAssay AID1159580 (chemical genetic matrix, 2015).
Hit rate of the full screen: of about 5,500 compounds, about 2,000 (36%) were called active. Roughly 18% stayed inconclusive and do not appear here. No stated cut-off is given here; in the data, active means normalized growth mostly below about 0.91 (no sharp cut-off); inconclusive means no clear call, values can overlap the other calls; inactive means mostly above about 0.92. Some of the results follow. Where a SMILES comes first, the peptide text is derived from it. Bridges are numbered along the chain shown (N, C = ends). [ ]: non-standard residue; d: D form. The star is where a group is joined. Octanoyl(6-Me) = CCC(C)CCCCC(=O)*; Dab = NCC[CH](N)C(=O)O

Assay: chemical genetic growth profiling, strain panel (AID 1159580);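 further: tested at 20 µM; growth read once vehicle control cultures reached saturation at 30 °C; 1 = growth at the plate median or of vehicle wells; lower values mean less growth of the strain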
Settings: growth OD

Measured: normalized growth

CCC(C)CCCCC(=O)NC(CCN)C(=O)NC(C(=O)NC(CCN)C(=O)NC1CCNC(=O)C(C(C)O)NC(=O)C(CCN)NC(=O)C(CCN)NC(=O)C(CC(C)C)NC(=O)C(Cc2ccccc2)NC(=O)C(CCN)NC1=O)C(C)O (configuration not stated) ({Octanoyl(6-Me)}-[Dab]T[Dab][Dab][Dab]FL[Dab][Dab]T; lactam 4-C; configuration not given here)
inactive: S. cerevisiae deletion strains, locus YJR075W, strain HOC1, hits give low values 0.997 | S. cerevisiae deletion strains, locus YKL009W, strain mrt4, hits give low values 0.99 | S. cerevisiae deletion strains, locus YKL068W, hits give low values 1 | S. cerevisiae deletion strains, locus YKL085W, strain MDH1 (second series), hits give low values 0.998 | S. cerevisiae deletion strains, locus YKL085W, strain MDH1, hits give low values 0.998 | S. cerevisiae deletion strains, locus YKL160W, strain elf1, hits give low values 0.97 | S. cerevisiae deletion strains, locus YKL190W, strain CNB1, hits give low values 0.991 | S. cerevisiae deletion strains, locus YKR001C, strain vps1, hits give low values 0.987 | S. cerevisiae deletion strains, locus YKR026C, strain gcn3, hits give low values 1 | S. cerevisiae deletion strains, locus YKR091W, strain srl3, hits give low values 1.01 | S. cerevisiae deletion strains, locus YLL001W, strain dnm1, hits give low values 0.989 | S. cerevisiae deletion strains, locus YLL026W, hits give low values 1.02 | S. cerevisiae deletion strains, locus YLL041C, strain sdh2, hits give low values 0.995 | S. cerevisiae deletion strains, locus YLR027C, strain aat2, hits give low values 0.988 | S. cerevisiae deletion strains, locus YLR039C, strain RIC1, hits give low values 1.04 | S. cerevisiae deletion strains, locus YLR058C, strain SHM2, hits give low values 1 | S. cerevisiae deletion strains, locus YLR102C, strain apc9, hits give low values 1.01 | S. cerevisiae deletion strains, locus YLR113W, strain HOG1, hits give low values 0.986 | S. cerevisiae deletion strains, locus YLR221C, strain rsa3, hits give low values 0.988 | S. cerevisiae deletion strains, locus YLR258W, strain gsy2, hits give low values 0.978 | S. cerevisiae deletion strains, locus YLR262C, strain YPT6 (second series), hits give low values 1.04 | S. cerevisiae deletion strains, locus YLR262C, strain YPT6, hits give low values 1.05 | S. cerevisiae deletion strains, locus YLR268W, strain sec22, hits give low values 1.05 | S. cerevisiae deletion strains, locus YLR320W, strain mms22, hits give low values 0.957 | S. cerevisiae deletion strains, locus YLR330W, strain CHS5, hits give low values 1 | S. cerevisiae deletion strains, locus YLR342W, strain FKS1 (second series), hits give low values 0.95 | S. cerevisiae deletion strains, locus YLR342W, strain FKS1, hits give low values 0.995 | S. cerevisiae deletion strains, locus YLR357W, strain rsc2, hits give low values 0.968 | S. cerevisiae deletion strains, locus YLR370C, strain arc18, hits give low values 0.979 | S. cerevisiae deletion strains, locus YLR371W, strain rom2, hits give low values 1.01 | S. cerevisiae deletion strains, locus YLR384C, strain iki3, hits give low values 0.981 | S. cerevisiae deletion strains, locus YLR418C, strain cdc73, hits give low values 1.02 | S. cerevisiae deletion strains, locus YML016C, strain PPZ1, hits give low values 0.992 | S. cerevisiae deletion strains, locus YML032C, strain rad52, hits give low values 1.02 | S. cerevisiae deletion strains, locus YML120C, strain ndi1, hits give low values 0.985 | S. cerevisiae deletion strains, locus YML124C, strain tub3, hits give low values 1.01 | S. cerevisiae deletion strains, locus YMR058W, strain fet3, hits give low values 0.984 | S. cerevisiae deletion strains, locus YMR078C, strain ctf18, hits give low values 1.01 | S. cerevisiae deletion strains, locus YMR125W, strain sto1, hits give low values 0.993 | S. cerevisiae deletion strains, locus YMR129W, hits give low values 1 | S. cerevisiae deletion strains, locus YMR205C, strain PFK2, hits give low values 0.957 | S. cerevisiae deletion strains, locus YMR223W, strain ubp8, hits give low values 0.975 | S. cerevisiae deletion strains, locus YMR231W, strain pep5, hits give low values 1 | S. cerevisiae deletion strains, locus YMR263W, strain SAP30, hits give low values 1.02 | S. cerevisiae deletion strains, locus YMR307W, strain GAS1, hits give low values 0.984 | S. cerevisiae deletion strains, locus YNL067W, strain RPL9B, hits give low values 1.01 | S. cerevisiae deletion strains, locus YNL071W, strain lat1, hits give low values 1.02 | S. cerevisiae deletion strains, locus YNL128W, strain TEP1, hits give low values 0.982 | S. cerevisiae deletion strains, locus YNL153C, strain GIM3, hits give low values 1.02 | S. cerevisiae deletion strains, locus YNL183C, strain NPR1, hits give low values 0.944 | S. cerevisiae deletion strains, locus YNL209W, strain ssb2, hits give low values 1 | S. cerevisiae deletion strains, locus YNL233W, strain BNI4, hits give low values 0.992 | S. cerevisiae deletion strains, locus YNL248C, strain rpa49, hits give low values 0.989 | S. cerevisiae deletion strains, locus YNL250W, strain rad50, hits give low values 0.996 | S. cerevisiae deletion strains, locus YNL271C, strain bni1, hits give low values 1.01 | S. cerevisiae deletion strains, locus YNL298W, strain CLA4, hits give low values 0.997 | S. cerevisiae deletion strains, locus YNL307C, strain MCK1, hits give low values 1.01 | S. cerevisiae deletion strains, locus YNL322C, strain KRE1 (second series), hits give low values 0.976 | S. cerevisiae deletion strains, locus YNL322C, strain KRE1, hits give low values 0.991 | S. cerevisiae deletion strains, locus YNR049C, strain mso1, hits give low values 0.997 | S. cerevisiae deletion strains, locus YNR052C, strain pop2, hits give low values 0.979 | S. cerevisiae deletion strains, locus YOL006C, strain TOP1, hits give low values 0.992 | S. cerevisiae deletion strains, locus YOL012C, strain htz1 1.19 | S. cerevisiae deletion strains, locus YOL147C, strain pex11, hits give low values 1.01 | S. cerevisiae deletion strains, locus YOR001W, strain rrp6, hits give low values 0.97 | S. cerevisiae deletion strains, locus YOR061W, strain CKA2, hits give low values 0.991 | S. cerevisiae deletion strains, locus YOR069W, strain VPS5, hits give low values 1 | S. cerevisiae deletion strains, locus YOR070C, strain gyp1, hits give low values 0.995 | S. cerevisiae deletion strains, locus YOR080W, strain dia2, hits give low values 0.991 | S. cerevisiae deletion strains, locus YOR083W, strain WHI5, hits give low values 0.97 | S. cerevisiae deletion strains, locus YOR106W, strain vam3, hits give low values 0.987 | S. cerevisiae deletion strains, locus YOR136W, strain idh2, hits give low values 1 | S. cerevisiae deletion strains, locus YOR144C, strain elg1, hits give low values 1 | S. cerevisiae deletion strains, locus YOR184W, strain ser1, hits give low values 1.01 | S. cerevisiae deletion strains, locus YOR231W, strain MKK1, hits give low values 0.978 | S. cerevisiae deletion strains, locus YOR265W, strain rbl2, hits give low values 0.986 | S. cerevisiae deletion strains, locus YOR270C, strain vph1, hits give low values 0.963 | S. cerevisiae deletion strains, locus YOR290C, strain snf2, hits give low values 0.963 | S. cerevisiae deletion strains, locus YOR316C, strain cot1, hits give low values 1 | S. cerevisiae deletion strains, locus YPL051W, strain arl3, hits give low values 0.963 | S. cerevisiae deletion strains, locus YPL055C, strain LGE1, hits give low values 0.994 | S. cerevisiae deletion strains, locus YPL078C, strain atp4, hits give low values 0.972 | S. cerevisiae deletion strains, locus YPL106C, strain sse1, hits give low values 0.956 | S. cerevisiae deletion strains, locus YPL240C, strain hsp82, hits give low values 0.981 | S. cerevisiae deletion strains, locus YPL241C, strain CIN2, hits give low values 1 | S. cerevisiae deletion strains, locus YPL256C, strain CLN2, hits give low values 0.994 | S. cerevisiae deletion strains, locus YPR119W, strain clb2, hits give low values 0.999 | S. cerevisiae deletion strains, locus YPR141C, strain kar3, hits give low values 1.01 | S. cerevisiae deletion strains, locus YPR163C, strain tif3, hits give low values 1.02 | S. cerevisiae deletion strains, locus YPR167C, strain met16, hits give low values 1 | S. cerevisiae deletion strains, strain wtn01, hits give low values 1.01 | S. cerevisiae strains, strain wild type, hits give low values 0.99
